In the library only some 11% were active in any assay of this set; here they are far more common.
AMA1 RON2 block – inhibitors of Plasmodium falciparum AMA1-RON2 interaction; AlphaScreen AMA1-biotinylated RON2 peptide binding; Potency, µM (doses to about 58.2 µM), without a hit: at the top dose activity change, negative = inhibition, hits mostly inhibitors; 360,000 compounds, 0.2% hits;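 note: 0% = vehicle wells and -100% = peptide control; nearly all actives have a fitted effect of over 45% in size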
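AMA1 (3D7) with his tag at 25 nM final met compounds first, then biotinylated RON2 peptide at 25 nM; detection used donor plus acceptor beads, 10 µg/mL apiece, read by AlphaScreen after 30 min at room temperature.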
HCV inh – HCV inhibition; Huh7.5.1 HCVcc-Cre infection, luciferase reporter, 44 h; Potency, µM (series often up to 41.8 µM), inactives show at the highest dose activity change, negative = inhibition, actives largely listed as inhibitors; 340,000 compounds, 3.4% hits; AID 651820
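A cell-based infection assay in which seeded cells (1,000 per well) receive test compound after 4 h, are inoculated with HCVcc-Cre at approximately 0.5 moi, and are incubated 44 h before luminescence detection.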
Pf growth 48h – P. falciparum growth inhibition at 48 hours (one generation); P. falciparum luciferase growth in erythrocytes, 48 h; Potency, µM (series often up to 28.7 µM), without a hit: top-dose activity change, negative = inhibition, usual class: inhibitors; 310,000 compounds, 5.9% hits; AID 504832
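In quantitative HTS format, infected erythrocytes bearing luciferase-reporter parasites were treated for a single generation at 37 C. Luminescence after adding detection reagent served as the growth measure.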
Pf growth 96h – P. falciparum growth inhibition at 96 hours. P. falciparum luciferase reporter growth, 96 h. 320,000 compounds, 6.9% hits. AID 504834. Potency, µM (series often up to 28.7 µM), for inactives: top-dose activity change, negative = inhibition, actives largely listed as inhibitors
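Plates of compound plus infected erythrocytes (2% hematocrit, 0.05% parasitemia final) incubate 96 hours, 37 C, 5% CO2. Detection reagent added; reduced luminescence from the parasites' luciferase reporter flags inhibition.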
* marks the source's active call; other numbers are inactive results; ? = inconclusive; . = no result shown; ! = not confirmed by another sample; [ ] = remark or other dose. Calls come from the whole dose curve; as a rule, active = well fitted curve in the direction sought with a large enough effect; inconclusive = small, poorly fitted or top-dose-only effect, or another doubt; inactive = no such curve, though single readings can be large; an effect the other way counts as inactive or inconclusive. Unless noted, % is set by controls: 0 for no effect and ±100 for the full control effect; potency is the fitted concentration of half-maximal effect.

SMILES	AMA1 RON2 block	HCV inh	Pf growth 48h	Pf growth 96h
CSc1ccccc1C(=O)C1CCCN(C(=O)CCN2CCCO2)C1 (centres undefined)	1%	2%	37%	5.2µM*
O=C(c1ccco1)N1CCN(C(=O)C2CC(=O)N(c3ccccc3)C2)CC1 (centres undefined)	5%	12%	11%	?
O=C(Cn1nnc2ccccc21)c1ccc([N+](=O)[O-])cc1	-9%	5%	18%	13%
Cn1nc(C(=O)OCC(=O)Nc2cccc(S(=O)(=O)N3CCCC3)c2)c2ccccc2c1=O	-2%	22%	12µM*	-12%
O=C(C1=C[C@@H](C2CC2)C[C@@H](OCc2ccc(CO)cc2)O1)N1CCN(Cc2ccc3c(c2)OCO3)CC1	-1%	-18%	0%	13%
COc1ccc(CNC(=O)CSc2nnc3c(n2)[nH]c2ccc(OC)cc23)cc1	24%	-4%	21%	6%
COc1ccc(NC(=O)COc2nsnc2N2CCOCC2)cc1	8%	8%	6%	4%
COc1cccc(N2[C@@H](CC(=O)O)c3ccc(/C=C/C(=O)O)cc3S2(=O)=O)c1	-4%	6%	.	.
O=C1c2ccsc2SCCN1Cc1c(Cl)cccc1Cl	-10%	-26%	.	6.6µM*
Cc1nc(NC(=O)C(C)(C)C)sc1C(=O)Cn1cc(-c2ccc(C(C)(C)C)cc2)nn1	9%	.	.	.
COc1ccc(N2CCN(CC(O)COC(c3ccc(F)cc3)c3ccc(F)cc3)CC2)cc1 (centres undefined)	28µM*	?	9.3µM*	15µM*
Cc1ccc2c(C)nc(Nc3nc(CSc4nnnn4-c4ccccc4)cc(=O)[nH]3)nc2c1	8%	11µM*	2.3µM*	.
CCCCNC(=O)NC1CCCC1	-2%	12%	3%	52%
Cc1nc2ccccc2c(=O)n1/N=C/c1ccc(O)cc1O	34%	-12%	-5%	341%
CCC(C)NC(=O)c1ccc(CSCc2ccc(Cl)cc2)o1 (centres undefined)	-9%	-19%	?	12%
COc1ccccc1NC(=O)Cc1nnc(SCC(=O)Nc2nccs2)n1C	-15%	4%	-7%	1%
Cc1cc2nc(C(C)(C)C)c(Cc3ccccc3)n2c(C)c1Br	7%	.	.	.
CC(=O)OCCCNc1cc(SCc2ccco2)c2nonc2c1[N+](=O)[O-]	-11%	0%	2%	2.3µM*
COc1ccc(/C=N/Nc2cc(N(C)C)nc(N(C)C)n2)cc1	?	?	?	12µM*
CN(Cc1cnn(C)c1)S(=O)(=O)c1cccc([N+](=O)[O-])c1	19%	6%	1%	?
COc1ccc(C(C)C)cc1S(=O)(=O)N1CCN(C)CC1	0%	23%	.	12µM*
CCn1c(Cn2nnc(-c3ccccc3)n2)nnc1SCC(=O)Nc1cccc(C(C)=O)c1	12%	35µM*	.	-5%
Cc1cc(-c2nnc(CCC(=O)NC(C)c3ccc(F)cc3)o2)no1 (centres undefined)	-4%	17%	41%	?
COc1ccc(Cl)cc1C(=O)NC(=S)Nc1cc(-c2nc3ccccc3[nH]2)ccc1C	3%	?	46%	25%
CCN1C(=O)[C@@H]2[C@@H](c3ccc(-c4ccc5c(c4)OCO5)c(OC)c3)N3CCCC[C@@]3(C(=O)OC)[C@@H]2C1=O	-6%	0%	4.7µM*	12µM*
SMILES	AMA1 RON2 block	HCV inh	Pf growth 48h	Pf growth 96h
Cc1ccc(C)c(C(=O)Nc2cc(C)nn2-c2nc(C)cc(C)n2)c1	-10%	?	13µM*	?
O=C(CSc1ccc(Cl)cc1)Nc1ccccc1N1CCN(C(=O)c2ccc(Cl)cc2)CC1	5%	?	4.1µM*	?
CC1(C)Cn2c(nnc2-c2cccc(O)c2)S1	33%	3%	44%	12µM*
NC(=O)NC1CCCc2c1[nH]c1ccc(Cl)cc21 (centres undefined)	-4%	6.3µM*	21%	-27%
CCOCCCNS(=O)(=O)c1ccc(Br)cc1	6%	9%	15%	?
S=C(Nc1ccc(Cl)cc1)c1nc2ccccc2s1	?	-25%	69%	-16%
COc1ccc(CCNC(=O)C(=O)NCC2CCCN2S(=O)(=O)c2ccccc2)cc1OC (centres undefined)	-1%	?	?	?
Cc1ccc(C(=O)N/C(=C\c2ccc(-c3ccc(Br)cc3)o2)C(=O)NCCCN(C)C)cc1	-18%	2µM*	?	?
COc1cc(CCC(C)=O)ccc1OC(=O)c1c(F)cccc1Cl	-7%	11µM*	485%	445%
Cc1cccc(Cn2nc(C(C)(C)C)cc2C(=O)Nc2ccc(F)cc2)c1	12%	?	10µM*	9.3µM*
CCCCC(CC)CO (centres undefined)	17%	-3%	.	.
CN(CC(=O)Nc1ccccc1Cl)CC(=O)N1CCc2ccccc21	6%	5%	-3%	-9%
CCOC(=O)Cn1nc(C(F)F)c(Br)c1C	3%	25%	13%	?
C[C@H](NC(=O)[C@@H]1CSC2c3ccccc3C(=O)N21)C(=O)NCc1c(F)cccc1Cl (some centres undefined)	4%	-12%	?	12µM*
COc1ccc(NC(=O)[C@@H]2CC=C[C@@H]3CCN(Cc4ccc(Cl)c(Cl)c4)C(=O)[C@@H]32)cc1	1%	0.56µM*	.	.
Cc1ccc(-c2cnc(-c3ccccc3C(=O)O)o2)cc1	-22%	7%	18%	42%
CCO[C@H]1OC(C(=O)Nc2ccccc2)=C[C@@H](C)[C@@H]1CCCO	2%	6%	31%	32%
COc1cc(O)c(C(CCN2CCCC(C)C2)c2cc(OC)c(OC)c(OC)c2)c(OC)c1 (centres undefined)	50%	-25%	1.3µM*	0.52µM*
CCc1sc(N(C(=O)Cc2ccccc2)c2ccccc2F)nc1-c1ccc(C)cc1	-3%	-10%	?	10µM*
O=C1C(Cc2ccc(Br)cc2)SC(=Nc2ccccc2)N1c1ccccc1 (centres undefined)	7%	?	13µM*	?
O=C(Cc1ccc([N+](=O)[O-])cc1)N1CCCCCC1	-3%	-8%	-8%	?
Cn1c(CCN2CCN(c3ccccn3)CC2)nc2cc(NC(=O)COc3ccc(Cl)cc3)ccc21	-2%	2.2µM*	?	?
CCCn1nnnc1-c1ccc(Cl)cc1	-7%	-3%	-2%	-2%
O=C1C(Cc2ccc(F)cc2)SC(=Nc2ccccc2)N1c1ccccc1 (centres undefined)	-3%	3%	10µM*	?
Cc1ccc2c(c1)N(C(=O)c1ccco1)C(C)(C)c1ssc(=S)c1-2	12µM*	-12%	.	5.2µM*
CCN(CC)c1ccc(SS(=O)(=O)O)cc1	-14%	0%	13µM*	10µM*!
Cc1noc(C)c1CSCc1ccc(Cl)cc1	18%	-5%	10%	8%

Compound activity deposited in PubChem BioAssay by National Center for Advancing Translational Sciences (NCATS).
